Measurements as given in ChEMBL document CHEMBL3988442, “University of Dundee, Small-Polar-MMV Screening Library” (2021).

target: T1, Tyrosyl-tRNA synthetase, putative (Trypanosoma cruzi (strain CL Brener)) (UniProt Q4DSP6); assay: Trypanosoma cruzi tyrosyl tRNA synthetase (TcYRS) SOP; format: functional; set-up: scale not given: direction of the effect not stated beside the values; details: 30 µM
T1 sequence (whole entry): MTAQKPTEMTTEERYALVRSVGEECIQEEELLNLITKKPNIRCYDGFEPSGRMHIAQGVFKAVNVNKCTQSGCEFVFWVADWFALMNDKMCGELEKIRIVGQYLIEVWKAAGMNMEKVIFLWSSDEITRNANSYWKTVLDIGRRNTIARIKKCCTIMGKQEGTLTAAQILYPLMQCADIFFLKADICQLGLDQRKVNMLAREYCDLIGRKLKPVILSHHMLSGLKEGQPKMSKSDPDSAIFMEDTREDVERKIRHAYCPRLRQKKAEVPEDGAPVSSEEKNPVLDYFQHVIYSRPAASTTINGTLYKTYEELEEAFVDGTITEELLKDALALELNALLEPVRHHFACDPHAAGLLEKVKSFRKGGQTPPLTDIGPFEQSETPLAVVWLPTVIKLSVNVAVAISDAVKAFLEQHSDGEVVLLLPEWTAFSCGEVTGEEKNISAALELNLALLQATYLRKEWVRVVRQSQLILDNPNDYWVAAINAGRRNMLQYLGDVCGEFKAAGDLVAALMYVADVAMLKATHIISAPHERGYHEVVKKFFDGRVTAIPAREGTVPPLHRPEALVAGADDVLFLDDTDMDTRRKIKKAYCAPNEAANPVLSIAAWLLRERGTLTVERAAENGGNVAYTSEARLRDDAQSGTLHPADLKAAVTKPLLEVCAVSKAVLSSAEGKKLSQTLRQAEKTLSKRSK

| Compound | Percent Effect [%] |
| --- | --- |
| Cn1cc(CC2CCN(C(=O)NCc3cn4ccsc4n3)C2)cn1 (stereo not given) | 18.2 |
| COc1cc(C(=O)N(CCC#N)Cc2ccccn2)cc(OC)c1C | 3.7 |
| CN(Cc1cccnc1)C1CC2(CCN(c3ccccn3)CC2)C1 | 16.7 |
| Cc1cc(NC(=O)N2CCN(c3nc(C)c(C)s3)CC2)no1 | 8.54 |
| CN(C)CCCNC(=O)c1cc(Br)c2c(c1)OCCO2 | 18.5 |
| O=C(Cn1nc2c(cc1=O)CCCC2)N[C@@H](C(=O)O)c1ccccc1 | 20.5 |
| Cc1cnn(CC2CN(c3cnc4ccccc4n3)CCO2)c1 (stereo not given) | 21.5 |
| CNC(=O)[C@H]1C[C@@H]2CN(C(=O)c3cscn3)C[C@@H]2N1S(C)(=O)=O | -52.5 |
| Cn1cc(CN2C[C@@H]3COC[C@]3(C(=O)NCc3ccccn3)C2)cn1 | 2.5 |
| CCn1c(Nc2ccccc2OC)nc2c(C)nn(C)c2c1=O | 10.3 |
| Cc1ccc(CNCc2nnc3n2CC(C(F)(F)F)CC3)cc1 (stereo not given) | 13.6 |
| O=c1[nH]c2c(c(=O)n1C1CCCCC1)CCC2Nc1ccccc1 (stereo not given) | 0 |
| Cc1ccc(C)c(C(NC(=O)C2CC2)c2cccnc2)c1 (stereo not given) | 8.97 |
| Cc1cc(N2CCN(CC(=O)N(C)C)CC2)nc(-c2ccncc2)n1 | 28.6 |
| c1cc(OCc2ccc3c(c2)OCCO3)ccc1CNC1CC1 | 5.2 |
| CN(Cc1ccccn1)C1CC2(CCN(Cc3cccnc3)CC2)C1 | 11.5 |
| Cc1ccc(CNC(=O)N(Cc2ccccc2F)C2CC2)cn1 | 8.64 |
| O=C(NC1CCC1)[C@@H]1CCO[C@@H]2CCN(CCc3ccccc3)C[C@H]21 | 18.3 |
| c1ccc2sc(N3CCOC(Cn4cccn4)C3)nc2c1 (stereo not given) | 25.9 |
| Cc1nn(CCO)c(C)c1CNC1CCC(C)(C)c2ccccc21 (stereo not given) | 13.6 |

| Compound | Percent Effect [%] |
| --- | --- |
| CSCC(=O)N1CCCC1c1noc(C2CC2)n1 (stereo not given) | 11.1 |
| Cc1cc(S(=O)(=O)Nc2cccc(-n3cccc3)c2)sc1C(=O)O | -38.3 |
| CNC(=O)[C@@H]1C[C@H]2CN(C(=O)c3ccco3)C[C@H]2N1C | 5 |
| O=C(Cc1ccccn1)N1CCC2(CC1)CC(Oc1ccccn1)CO2 (stereo not given) | 16.7 |
| CN(C)C(=O)[C@@H]1CCO[C@@H]2CCN(Cc3ccccc3)C[C@@H]21 | 8.54 |
| NC(=O)c1nc(COc2ccc3c(c2)OCO3)no1 | 10.3 |
| CNC(=O)c1cnc(/C=C/c2ccc(OC)c(O)c2)s1 | 6.1 |
| Cc1ccc([C@@H]2CN(S(=O)(=O)C(C)C)C[C@H]2N(C)C)cc1 | 18.5 |
| Cc1cc(C(=O)N2CCC3(CCCN(CC4CC4)C3=O)C2)c(C)n1C (stereo not given) | 28.4 |
| CCCN1CCC(NC(=O)c2ccc(F)cc2I)CC1 | 15.4 |
| COCCC(=O)N1CCC2(COCc3c(C)nc(NCC4CC4)nc32)C1 (stereo not given) | 11.5 |
| CN(Cc1ccco1)[C@@H]1CN(Cc2ccco2)[C@@H]2CCCO[C@H]12 | 11.5 |
| CC(C)c1n[nH]c(C(=O)Nc2ccncc2)c1Br | 8.86 |
| COc1ccc(-c2nc(CN3CC(n4nc(C)cc4C)C3)no2)cc1 | 1.24 |
| CCC(C(=O)NCc1ccncc1)N(c1cccc(C)c1)S(C)(=O)=O (stereo not given) | 13.6 |
| Cc1cc(C)n(C2CN(Cc3noc(-c4ccccc4)n3)C2)n1 | 1.24 |
| CC(O)CNCc1ccc(OCc2ccc3c(c2)OCCO3)cc1 (stereo not given) | 5.2 |
| Cc1cc(CNC(=O)N2CCN(c3ccccc3)CC2)no1 | 3.66 |
| O=c1[nH]c2c(c(=O)n1C1CCCCC1)CCC2NCCc1ccccc1 (stereo not given) | 0 |
| O=C(c1ccc(C2CCCO2)s1)N1Cc2ccccc2C1 (stereo not given) | 0 |

target: Chromo domain-containing protein 1 (Saccharomyces cerevisiae (strain ATCC 204508 / S288c) (Baker's yeast)) (UniProt P32657); assay: ScCHD-1 Enzyme Inhibition Assay; format: functional; set-up: scale not given: in the data most compounds retested in dose-response had high values; details: 30 µM
Sequence (P32657 whole entry, the tested form may be a part): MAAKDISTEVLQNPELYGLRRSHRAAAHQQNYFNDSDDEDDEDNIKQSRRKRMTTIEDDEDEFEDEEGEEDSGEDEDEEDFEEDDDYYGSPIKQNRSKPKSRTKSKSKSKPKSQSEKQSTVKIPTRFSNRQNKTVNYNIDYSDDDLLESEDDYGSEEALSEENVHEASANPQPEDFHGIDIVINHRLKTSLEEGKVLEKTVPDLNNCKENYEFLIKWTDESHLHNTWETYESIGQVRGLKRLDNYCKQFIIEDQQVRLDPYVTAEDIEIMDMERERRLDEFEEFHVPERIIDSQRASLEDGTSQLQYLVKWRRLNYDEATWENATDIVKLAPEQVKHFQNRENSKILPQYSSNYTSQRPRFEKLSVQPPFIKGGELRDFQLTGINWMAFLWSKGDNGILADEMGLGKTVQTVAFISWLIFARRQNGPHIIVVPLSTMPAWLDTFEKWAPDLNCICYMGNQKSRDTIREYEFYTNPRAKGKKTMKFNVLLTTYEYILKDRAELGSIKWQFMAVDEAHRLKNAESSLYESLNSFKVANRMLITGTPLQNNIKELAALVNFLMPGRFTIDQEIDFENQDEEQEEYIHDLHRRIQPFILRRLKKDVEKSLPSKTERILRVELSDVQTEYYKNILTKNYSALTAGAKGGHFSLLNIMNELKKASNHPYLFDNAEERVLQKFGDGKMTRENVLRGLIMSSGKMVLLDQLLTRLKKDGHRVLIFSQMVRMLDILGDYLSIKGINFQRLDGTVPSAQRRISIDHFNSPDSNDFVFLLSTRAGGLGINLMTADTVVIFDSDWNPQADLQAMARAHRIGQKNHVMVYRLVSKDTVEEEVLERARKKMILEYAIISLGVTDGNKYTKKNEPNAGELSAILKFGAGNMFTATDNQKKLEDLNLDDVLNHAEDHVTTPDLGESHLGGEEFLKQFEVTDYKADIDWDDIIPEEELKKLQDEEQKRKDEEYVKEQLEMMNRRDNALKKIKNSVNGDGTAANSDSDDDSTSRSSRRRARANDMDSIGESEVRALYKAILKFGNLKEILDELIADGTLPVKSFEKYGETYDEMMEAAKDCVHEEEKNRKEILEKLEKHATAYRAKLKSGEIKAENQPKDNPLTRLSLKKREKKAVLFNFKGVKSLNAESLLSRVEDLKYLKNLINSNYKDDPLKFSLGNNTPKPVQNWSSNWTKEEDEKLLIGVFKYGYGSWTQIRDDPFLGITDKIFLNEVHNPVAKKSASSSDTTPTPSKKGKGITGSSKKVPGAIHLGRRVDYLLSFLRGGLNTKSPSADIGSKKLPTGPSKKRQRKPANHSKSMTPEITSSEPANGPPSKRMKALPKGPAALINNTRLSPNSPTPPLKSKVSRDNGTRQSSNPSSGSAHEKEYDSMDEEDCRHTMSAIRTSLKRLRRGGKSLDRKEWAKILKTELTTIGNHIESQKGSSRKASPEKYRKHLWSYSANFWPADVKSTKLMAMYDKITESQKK

| Compound | Percent Effect [%] |
| --- | --- |
| Cn1cc(CC2CCN(C(=O)NCc3cn4ccsc4n3)C2)cn1 (stereo not given) | -14.5 |
| COc1cc(C(=O)N(CCC#N)Cc2ccccn2)cc(OC)c1C | -3.63 |
| CN(Cc1cccnc1)C1CC2(CCN(c3ccccn3)CC2)C1 | -5.79 |
| Cc1cc(NC(=O)N2CCN(c3nc(C)c(C)s3)CC2)no1 | -0.744 |
| CN(C)CCCNC(=O)c1cc(Br)c2c(c1)OCCO2 | -7.32 |
| O=C(Cn1nc2c(cc1=O)CCCC2)N[C@@H](C(=O)O)c1ccccc1 | -5.57 |
| Cc1cnn(CC2CN(c3cnc4ccccc4n3)CCO2)c1 (stereo not given) | -12.5 |
| CNC(=O)[C@H]1C[C@@H]2CN(C(=O)c3cscn3)C[C@@H]2N1S(C)(=O)=O | -3.61 |
| Cn1cc(CN2C[C@@H]3COC[C@]3(C(=O)NCc3ccccn3)C2)cn1 | -5.35 |
| CCn1c(Nc2ccccc2OC)nc2c(C)nn(C)c2c1=O | -10.1 |
| Cc1ccc(CNCc2nnc3n2CC(C(F)(F)F)CC3)cc1 (stereo not given) | -11.9 |
| O=c1[nH]c2c(c(=O)n1C1CCCCC1)CCC2Nc1ccccc1 (stereo not given) | 0.309 |
| Cc1ccc(C)c(C(NC(=O)C2CC2)c2cccnc2)c1 (stereo not given) | -10.3 |
| Cc1cc(N2CCN(CC(=O)N(C)C)CC2)nc(-c2ccncc2)n1 | -6.26 |
| c1cc(OCc2ccc3c(c2)OCCO3)ccc1CNC1CC1 | -5.94 |
| CN(Cc1ccccn1)C1CC2(CCN(Cc3cccnc3)CC2)C1 | -7.41 |
| Cc1ccc(CNC(=O)N(Cc2ccccc2F)C2CC2)cn1 | -2.37 |
| O=C(NC1CCC1)[C@@H]1CCO[C@@H]2CCN(CCc3ccccc3)C[C@H]21 | -3.4 |
| c1ccc2sc(N3CCOC(Cn4cccn4)C3)nc2c1 (stereo not given) | -17.7 |
| Cc1nn(CCO)c(C)c1CNC1CCC(C)(C)c2ccccc21 (stereo not given) | -6.8 |

| Compound | Percent Effect [%] |
| --- | --- |
| CSCC(=O)N1CCCC1c1noc(C2CC2)n1 (stereo not given) | -16.6 |
| Cc1cc(S(=O)(=O)Nc2cccc(-n3cccc3)c2)sc1C(=O)O | 32.5 |
| CNC(=O)[C@@H]1C[C@H]2CN(C(=O)c3ccco3)C[C@H]2N1C | -5.57 |
| O=C(Cc1ccccn1)N1CCC2(CC1)CC(Oc1ccccn1)CO2 (stereo not given) | -7.71 |
| CN(C)C(=O)[C@@H]1CCO[C@@H]2CCN(Cc3ccccc3)C[C@@H]21 | -0.0601 |
| NC(=O)c1nc(COc2ccc3c(c2)OCO3)no1 | -8.03 |
| CNC(=O)c1cnc(/C=C/c2ccc(OC)c(O)c2)s1 | -1.59 |
| Cc1ccc([C@@H]2CN(S(=O)(=O)C(C)C)C[C@H]2N(C)C)cc1 | -8.94 |
| Cc1cc(C(=O)N2CCC3(CCCN(CC4CC4)C3=O)C2)c(C)n1C (stereo not given) | -1.72 |
| CCCN1CCC(NC(=O)c2ccc(F)cc2I)CC1 | -5.41 |
| COCCC(=O)N1CCC2(COCc3c(C)nc(NCC4CC4)nc32)C1 (stereo not given) | -2.58 |
| CN(Cc1ccco1)[C@@H]1CN(Cc2ccco2)[C@@H]2CCCO[C@H]12 | -5.52 |
| CC(C)c1n[nH]c(C(=O)Nc2ccncc2)c1Br | -3.82 |
| COc1ccc(-c2nc(CN3CC(n4nc(C)cc4C)C3)no2)cc1 | 1.8 |
| CCC(C(=O)NCc1ccncc1)N(c1cccc(C)c1)S(C)(=O)=O (stereo not given) | -7.66 |
| Cc1cc(C)n(C2CN(Cc3noc(-c4ccccc4)n3)C2)n1 | -0.0991 |
| CC(O)CNCc1ccc(OCc2ccc3c(c2)OCCO3)cc1 (stereo not given) | -3.79 |
| Cc1cc(CNC(=O)N2CCN(c3ccccc3)CC2)no1 | -1.36 |
| O=c1[nH]c2c(c(=O)n1C1CCCCC1)CCC2NCCc1ccccc1 (stereo not given) | -3.17 |
| O=C(c1ccc(C2CCCO2)s1)N1Cc2ccccc2C1 (stereo not given) | 2.95 |
